Experimental data published in PubChem BioAssay AID651871 (Sanford-Burnham Center for Chemical Genomics, 2012).
Where “and” joins values, the source holds several entries; their conditions need not be identical. Equal entries are not always repeated.

test system: H9c2; assay: cardiomyocyte survival under oxidative or metabolic stress – cell-based, panel, H9c2 and HL-1, ATP luminescence, set 2, SAR follow-up (AID 651871); settings: H9c2/HL-1 cardiomyocytes, 2-deoxyglucose stress, with 2-deoxyglucose; run 1, at 79 µM (top of the series);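 also: cells exposed to stressor for 2 h before ATP readout; reference of the scale not given here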

SMILES | activity (protection/inhibition)
COc1ccc2nc(-c3cc(OC)c(OC)c(OC)c3)cc(C(=O)NCC(=O)Nc3ccc(C(C)=O)cc3)c2c1 | 74.1%
CCOC(=O)c1cccc(NC(=O)CNC(=O)c2cc(-c3cc(OC)c(OC)c(OC)c3)nc3ccccc23)c1 | 92.1%
COc1ccc2c(c1OC)C(=O)N1c3ccccc3C(=O)N(Cc3cccc(Cl)c3Cl)C21 (stereo not drawn) | 80.3% and 69.7% and -3.54%
